This is a sample that favours compounds with a hit; in the whole collection about 11% have one here.
FLuc inh-1: blocks purified firefly luciferase enzyme activity; P08659; purified P. pyralis luciferase, luminescence, biochemical; Potency, µM (titrated, usually from 115 µM), usual class: inhibitors; hit rate 2.5% among 76,000; AID 1347043; also: % is scaled to controls: 0 for no effect and ±100 for the full control effect; nearly all actives have a fitted effect of over 65% in size
Target sequence (P08659 whole entry, looked up): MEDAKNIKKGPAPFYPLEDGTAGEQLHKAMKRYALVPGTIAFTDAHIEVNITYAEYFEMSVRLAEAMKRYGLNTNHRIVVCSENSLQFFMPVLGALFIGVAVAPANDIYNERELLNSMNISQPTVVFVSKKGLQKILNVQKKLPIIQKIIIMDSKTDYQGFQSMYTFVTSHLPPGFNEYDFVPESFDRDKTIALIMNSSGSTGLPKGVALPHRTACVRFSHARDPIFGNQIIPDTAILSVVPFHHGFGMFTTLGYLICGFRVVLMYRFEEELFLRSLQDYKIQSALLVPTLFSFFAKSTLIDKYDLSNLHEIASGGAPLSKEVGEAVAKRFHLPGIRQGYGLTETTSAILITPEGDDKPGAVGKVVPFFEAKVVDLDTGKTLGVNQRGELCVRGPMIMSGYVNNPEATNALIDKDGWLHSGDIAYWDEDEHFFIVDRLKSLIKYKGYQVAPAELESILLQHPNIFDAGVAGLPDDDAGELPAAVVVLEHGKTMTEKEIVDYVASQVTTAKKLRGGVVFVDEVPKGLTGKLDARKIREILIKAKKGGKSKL
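Luminescence read by CCD imager after adding enzyme (10nM final) to wells holding compound, titrated in qHTS. Substrates 10uM each D-luciferin and ATP; buffer 50mM Tris acetate pH 7.5, 10mM Mg acetate, Tween-20, BSA.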
hNpr1 antagonist: human Npr1 receptor antagonism; P16066; hit rate 1.6% among 76,000; Potency, µM (top dose mostly 46.3 µM), for inactives: at the top dose activity change, negative = inhibition, most hits filed as inhibitors; AID 1347048; HEK293 hNpr1 GloSensor cGMP, ANP-stimulated luminescence; calls by dose curve; also: % is scaled to controls: 0 for no effect and ±100 for the full control effect; nearly all actives have a fitted effect of over 60% in size
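HEK293 cells stably expressing human Npr1 and cGMP GloSensor pGS-40F, loaded 2 h with 2% GloSensor reagent, given compound 30 min at room temperature. Luminescence read before and 20 min after 0.1 nM hNppA.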
NIH3T3 tox: kills NIH 3T3 cells. NIH 3T3 viability, CellTiter-Glo ATP luminescence, 48-72 h. Potency, µM (titrated, usually from 96.7 µM), without a hit: top-dose activity change, negative = cytotoxicity, actives largely listed as inhibitors. hit rate 4.3% among 94,000. AID 1345082; also: % is scaled to controls: 0 for no effect and ±100 for the full control effect; nearly all actives have a fitted effect of over 55% in size
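Cytotoxicity is measured as loss of cellular ATP: NIH 3T3 cells (400/well) are exposed to compound for 48 or 72 hr at 37 °C, then CellTiter-Glo luminescence is imaged after 10 min at room temperature.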
HEK293 tox: kills HEK 293 cells. hit rate 6.6% among 94,000. Potency, µM (highest dose often 115 µM), inactives show at the highest dose activity change, negative = cytotoxicity, usual class: inhibitors. HEK 293 viability, ATP luminescence (CellTiter-Glo), 48-72 h; also: % is scaled to controls: 0 for no effect and ±100 for the full control effect; nearly all actives have a fitted effect of over 60% in size
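CellTiter-Glo luminescence (cellular ATP) was read after 48 or 72 hr of compound exposure at 37 degree Celsius. Cells were HEK 293 plated at 250 cells/well.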
FLuc SDR -ATP: stabilizes firefly luciferase without ATP | shares compounds with FLuc inh-1 | Potency, µM (highest dose often 32.7 µM), for the others: at the top dose activation (signal gain), hits mostly activators | hit rate 7.8% among 1,300 | Purified FLuc-C-HiBiT, Nano-Glo HiBiT luminescence, no ATP; also: nearly all actives have a fitted effect of over 55% in size
FLuc SDR ATP: stabilizes firefly luciferase with ATP present | AID 1963319 | hit rate 8.7% among 1,300 | shares compounds with FLuc inh-1 | purified FLuc-C-HiBiT + ATP, HiBiT complementation luminescence | Potency, µM (titrated, usually from 32.7 µM), for inactives: top-dose activation (gain of signal), usual class: activators;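 also: signal reports ligand binding via conformational change of the enzyme rather than luciferase catalysis; % of control where 0% means no effect; nearly all actives have a fitted effect of over 55% in size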
FLuc inh-2: inhibitors of firefly luciferase enzymatic activity; shares compounds with FLuc inh-1; purified FLuc-C-HiBiT enzyme, luciferin luminescence; Potency, µM (series often up to 32.7 µM), for the others: at the highest dose activity change, negative = inhibition, most hits filed as inhibitors; hit rate 42% among 1,300; also: % is scaled to controls: 0 for no effect and ±100 for the full control effect; nearly all actives have a fitted effect of over 70% in size
Active calls of the source: *; [ ] = another dose, or the depositor's remark. Unless noted, calls follow the shape of the dose curve; as a rule, active = well fitted curve in the direction sought with a large enough effect; inconclusive = small, poorly fitted or top-dose-only effect, or another doubt; inactive = no such curve, though single readings can be large; an effect the other way counts as inactive or inconclusive. Potency is read from the fitted curve at half-maximal effect.

Screening O=C(O)c1cccc(-c2noc(-c3ccccc3C(F)(F)F)n2)c1 returned FLuc SDR -ATP 25%, FLuc SDR ATP 0.12µM* and FLuc inh-2 0.062µM*.
Screening COc1ccc(-c2cc3c(=O)n(CCNC(=O)c4cccc(N(C)C)c4)ccn3n2)cc1 returned FLuc inh-1 3.5µM*, hNpr1 antagonist -28%, NIH3T3 tox -12%, HEK293 tox inconclusive, FLuc SDR -ATP 28%, FLuc SDR ATP inconclusive and FLuc inh-2 inconclusive.
Screening COc1ccc(OC)c(NC(=O)C2CCc3nc(N4CCN(C(C)=O)CC4)sc3C2)c1 (stereo not drawn) returned FLuc inh-1 inactive, hNpr1 antagonist -18%, NIH3T3 tox -26% and HEK293 tox inconclusive.
`COc1ccc(-c2cc3c(cn2)CN(Cc2cccnc2)CCN3)cc1F` gave FLuc inh-1 5µM*, hNpr1 antagonist inconclusive, NIH3T3 tox -14%[138 µM], HEK293 tox inconclusive, FLuc SDR -ATP inconclusive, FLuc SDR ATP 18%[49.3 µM] and FLuc inh-2 14µM*.
Screening Cc1cccc(-c2nc3ccc(C(=O)NCc4ccccc4F)cc3o2)n1 returned NIH3T3 tox inconclusive and HEK293 tox 100µM*.
`COc1ccc(-c2cn(C)c(=O)n3cc(COc4ccnn4C)nc23)cc1OC` gave FLuc inh-1 inactive, hNpr1 antagonist 2%[70.6 µM], NIH3T3 tox inconclusive and HEK293 tox -18%[172 µM].
COc1ccc(NC(=O)C2CCN(C(=O)c3ncn4c3COC(c3ccccc3)C4)CC2)cc1 (stereo not drawn) was read as FLuc inh-1 8.9µM*, hNpr1 antagonist 1%, NIH3T3 tox inactive, HEK293 tox 8%, FLuc SDR -ATP 11%, FLuc SDR ATP inconclusive and FLuc inh-2 inconclusive.
`Cc1cccc(NC(=O)Nc2ccc(F)cc2)n1` gave FLuc SDR -ATP 18%, FLuc SDR ATP 13% and FLuc inh-2 inconclusive.
For Cn1cc(CN2C[C@H](C(=O)Nc3ccc(F)cc3)C[C@H]2c2cccc(C(F)(F)F)c2)cn1 the results were FLuc inh-1 inactive, hNpr1 antagonist -10%, NIH3T3 tox inconclusive and HEK293 tox inconclusive.
COc1ccc(C(=O)N2CCc3ccc(C(=O)Nc4ccc5c(c4)OCCO5)cc32)cc1 was read as FLuc inh-1 3.2µM*, hNpr1 antagonist inconclusive, NIH3T3 tox inconclusive, HEK293 tox inconclusive, FLuc SDR -ATP 30%, FLuc SDR ATP inconclusive and FLuc inh-2 5.6µM*.
For CC(=O)c1cccc(Nc2nn(-c3ccc(OC(F)(F)F)cc3)nc2C(C)=O)c1 the results were FLuc SDR -ATP 24%, FLuc SDR ATP 14% and FLuc inh-2 inconclusive.
`O=C(CCC1CCCN(S(=O)(=O)c2ccccc2)C1)NCC1CC1` (stereo not drawn) gave FLuc inh-1 inactive, hNpr1 antagonist inconclusive, NIH3T3 tox -9% and HEK293 tox inconclusive.
Screening Cc1cn2c(=O)cc(COC(=O)c3ccccc3F)nc2s1 returned FLuc SDR -ATP 12%, FLuc SDR ATP inconclusive and FLuc inh-2 inconclusive.
Screening Cc1cccc(NC(=O)N2CCc3c(C(=O)N4CCN(C)CC4)cccc32)c1 returned FLuc inh-1 7.1µM*, hNpr1 antagonist -25%, NIH3T3 tox -10%, HEK293 tox inconclusive, FLuc SDR -ATP 22%, FLuc SDR ATP 2.5µM* and FLuc inh-2 1.8µM*.
O=C1N(c2ccccc2)C[C@H]2CN(Cc3ccccc3)CCN12 was read as FLuc inh-1 14µM*, hNpr1 antagonist -21%[70.6 µM], NIH3T3 tox -18%[138 µM], HEK293 tox -26%[172 µM], FLuc SDR -ATP 10%[49.3 µM], FLuc SDR ATP 11%[49.3 µM] and FLuc inh-2 inconclusive.
COC(=O)C1CCN(c2csc3ccc(C)cc3c2=O)CC1 was read as FLuc SDR -ATP 31%, FLuc SDR ATP inconclusive and FLuc inh-2 7.9µM*.
For CN1c2cc(C(=O)Nc3ccc4c(c3)CCC4)ccc2C(=O)N2CCCCC21 (stereo not drawn) the results were FLuc inh-1 28µM*, hNpr1 antagonist -7%, NIH3T3 tox inconclusive and HEK293 tox inconclusive.
Screening COc1cccc(N2C(=O)NC(=NC3CCCCC3)C23CCN(CC2CCCCC2)C3)c1 (stereo not drawn) returned NIH3T3 tox -21% and HEK293 tox inconclusive.
Screening COc1ccc(NC(=O)N2CCCC(Cn3cnc4cccnc43)C2)cc1Cl (stereo not drawn) returned FLuc inh-1 inactive, hNpr1 antagonist 0%, NIH3T3 tox -12% and HEK293 tox inconclusive.
Screening C1CCC(COCCc2noc(C3CCCNC3)n2)C1 (stereo not drawn) returned FLuc inh-1 inactive, hNpr1 antagonist -4%, NIH3T3 tox 1% and HEK293 tox -18%.
For O=C(Nc1ccc2c(c1)OCCO2)N1CC(c2nc(CCOCC3CC3)no2)C1 the results were FLuc inh-1 11µM*, hNpr1 antagonist 2%, NIH3T3 tox -26%, HEK293 tox inconclusive, FLuc SDR -ATP 21%, FLuc SDR ATP 13% and FLuc inh-2 inconclusive.
Screening O=C(NC1CCN(c2cc(-c3ccc(F)cc3)[nH]n2)C1)c1ccc2[nH]ccc2c1 (stereo not drawn) returned FLuc inh-1 inactive, hNpr1 antagonist -8%, NIH3T3 tox inconclusive and HEK293 tox inconclusive.
`O=C(CCC1CCN(C(=O)c2ccccc2)CC1)NCC1CCCCC1` gave FLuc inh-1 inactive, hNpr1 antagonist -9%, NIH3T3 tox -20% and HEK293 tox -6%.
Cc1ccc(S(=O)(=O)N2C[C@@H]3OCC(=O)N(Cc4ccc(OC(F)(F)F)cc4)[C@@H]3C2)cc1 was read as FLuc inh-1 inactive, hNpr1 antagonist 2%, NIH3T3 tox inconclusive and HEK293 tox inconclusive.
Screening CC(=O)N[C@@H]1C=C[C@@H](c2c(C)nn(-c3ccc(C(C)(C)C)cc3)c2C)C1 returned FLuc inh-1 14µM*, hNpr1 antagonist inconclusive, NIH3T3 tox 50µM*, HEK293 tox inconclusive, FLuc SDR -ATP 17%[49.3 µM], FLuc SDR ATP 18%[49.3 µM] and FLuc inh-2 inconclusive.
Screening COc1ccc(CN[C@H](C)c2onc(-c3ccc(F)cc3)c2C(=O)O)cc1 returned FLuc inh-1 inactive, hNpr1 antagonist 2%[70.6 µM], NIH3T3 tox -5%[138 µM] and HEK293 tox -5%[172 µM].
Screening CN(C)c1ccc(CN2CCCC3(CC(c4cccc(C(F)(F)F)c4)=NO3)C2)cc1 (stereo not drawn) returned FLuc inh-1 inactive, hNpr1 antagonist -3%, NIH3T3 tox inconclusive and HEK293 tox inconclusive.
For O=C(Cn1ccn2nc(-c3ccc(F)cc3)c(CO)c2c1=O)NCc1ccccc1 the results were FLuc inh-1 inactive, hNpr1 antagonist -2%, NIH3T3 tox 4% and HEK293 tox -12%.
Screening Cc1ccc(Cl)cc1NC(=O)c1cc(-c2ccc3c(c2)OCCO3)on1 returned FLuc SDR -ATP inconclusive, FLuc SDR ATP inconclusive and FLuc inh-2 1.8µM*.
